# From PubChem
# aDG glyco up = alpha-DG glycosylation activation | 360,000 tested, 0.22% active | Pro5-aDG cells, alpha-DG glycosylation AlphaScreen (IIH6); 0% Pro5, 100% B10-LARGE cell signal | AID 624168 | activation, % at 10 µM;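 active = activation of at least 8% versus controls, or a plate z-score of at least 8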;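 also: Pro5 are CHO cells carrying HIG-tagged alpha-DG that lacks glycosylation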
# H9c2 protect = protects H9c2 cardiomyocytes from peroxide injury; H2O2 injury protection, ATPLite, 2 h; protection from H2O2 cell death, % at 20 µM; 360,000 tested, 0.63% active; AID 588492;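 active = compounds giving at least 50% protection of heart cells from peroxide-induced death in the single-dose screen, raw or plate-pattern-corrected value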;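 also: 0% = DMSO wells with peroxide and 100% = DMSO wells without peroxide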
# CRFR2-BP antag = blocks CRF-induced signaling of the CRF-BP/CRF-R2 complex. HEK293 CRF-R2/CRF-BP, CRF-induced calcium fluorescence. inhibition, % at 11.8 µM. 350,000 tested, 0.59% active. AID 588475;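 active = inhibition of the ligand-induced calcium signal above about 50% at the single tested concentration, limit read from the data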
# FAS TE block = FAS thioesterase (human) inhibition; 360,000 tested, 0.67% active; inhibition, % at 15 µM; recombinant FAS-TE, OMFH fluorogenic substrate, fluorescence endpoint; AID 602261;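 active = compounds whose normalised, plate-corrected inhibition of enzyme fluorescence in the single-dose primary screen is 50% or more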;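 also: 0% = DMSO with enzyme and 100% = substrate without enzyme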
# Target sequence (P49327 whole entry, looked up): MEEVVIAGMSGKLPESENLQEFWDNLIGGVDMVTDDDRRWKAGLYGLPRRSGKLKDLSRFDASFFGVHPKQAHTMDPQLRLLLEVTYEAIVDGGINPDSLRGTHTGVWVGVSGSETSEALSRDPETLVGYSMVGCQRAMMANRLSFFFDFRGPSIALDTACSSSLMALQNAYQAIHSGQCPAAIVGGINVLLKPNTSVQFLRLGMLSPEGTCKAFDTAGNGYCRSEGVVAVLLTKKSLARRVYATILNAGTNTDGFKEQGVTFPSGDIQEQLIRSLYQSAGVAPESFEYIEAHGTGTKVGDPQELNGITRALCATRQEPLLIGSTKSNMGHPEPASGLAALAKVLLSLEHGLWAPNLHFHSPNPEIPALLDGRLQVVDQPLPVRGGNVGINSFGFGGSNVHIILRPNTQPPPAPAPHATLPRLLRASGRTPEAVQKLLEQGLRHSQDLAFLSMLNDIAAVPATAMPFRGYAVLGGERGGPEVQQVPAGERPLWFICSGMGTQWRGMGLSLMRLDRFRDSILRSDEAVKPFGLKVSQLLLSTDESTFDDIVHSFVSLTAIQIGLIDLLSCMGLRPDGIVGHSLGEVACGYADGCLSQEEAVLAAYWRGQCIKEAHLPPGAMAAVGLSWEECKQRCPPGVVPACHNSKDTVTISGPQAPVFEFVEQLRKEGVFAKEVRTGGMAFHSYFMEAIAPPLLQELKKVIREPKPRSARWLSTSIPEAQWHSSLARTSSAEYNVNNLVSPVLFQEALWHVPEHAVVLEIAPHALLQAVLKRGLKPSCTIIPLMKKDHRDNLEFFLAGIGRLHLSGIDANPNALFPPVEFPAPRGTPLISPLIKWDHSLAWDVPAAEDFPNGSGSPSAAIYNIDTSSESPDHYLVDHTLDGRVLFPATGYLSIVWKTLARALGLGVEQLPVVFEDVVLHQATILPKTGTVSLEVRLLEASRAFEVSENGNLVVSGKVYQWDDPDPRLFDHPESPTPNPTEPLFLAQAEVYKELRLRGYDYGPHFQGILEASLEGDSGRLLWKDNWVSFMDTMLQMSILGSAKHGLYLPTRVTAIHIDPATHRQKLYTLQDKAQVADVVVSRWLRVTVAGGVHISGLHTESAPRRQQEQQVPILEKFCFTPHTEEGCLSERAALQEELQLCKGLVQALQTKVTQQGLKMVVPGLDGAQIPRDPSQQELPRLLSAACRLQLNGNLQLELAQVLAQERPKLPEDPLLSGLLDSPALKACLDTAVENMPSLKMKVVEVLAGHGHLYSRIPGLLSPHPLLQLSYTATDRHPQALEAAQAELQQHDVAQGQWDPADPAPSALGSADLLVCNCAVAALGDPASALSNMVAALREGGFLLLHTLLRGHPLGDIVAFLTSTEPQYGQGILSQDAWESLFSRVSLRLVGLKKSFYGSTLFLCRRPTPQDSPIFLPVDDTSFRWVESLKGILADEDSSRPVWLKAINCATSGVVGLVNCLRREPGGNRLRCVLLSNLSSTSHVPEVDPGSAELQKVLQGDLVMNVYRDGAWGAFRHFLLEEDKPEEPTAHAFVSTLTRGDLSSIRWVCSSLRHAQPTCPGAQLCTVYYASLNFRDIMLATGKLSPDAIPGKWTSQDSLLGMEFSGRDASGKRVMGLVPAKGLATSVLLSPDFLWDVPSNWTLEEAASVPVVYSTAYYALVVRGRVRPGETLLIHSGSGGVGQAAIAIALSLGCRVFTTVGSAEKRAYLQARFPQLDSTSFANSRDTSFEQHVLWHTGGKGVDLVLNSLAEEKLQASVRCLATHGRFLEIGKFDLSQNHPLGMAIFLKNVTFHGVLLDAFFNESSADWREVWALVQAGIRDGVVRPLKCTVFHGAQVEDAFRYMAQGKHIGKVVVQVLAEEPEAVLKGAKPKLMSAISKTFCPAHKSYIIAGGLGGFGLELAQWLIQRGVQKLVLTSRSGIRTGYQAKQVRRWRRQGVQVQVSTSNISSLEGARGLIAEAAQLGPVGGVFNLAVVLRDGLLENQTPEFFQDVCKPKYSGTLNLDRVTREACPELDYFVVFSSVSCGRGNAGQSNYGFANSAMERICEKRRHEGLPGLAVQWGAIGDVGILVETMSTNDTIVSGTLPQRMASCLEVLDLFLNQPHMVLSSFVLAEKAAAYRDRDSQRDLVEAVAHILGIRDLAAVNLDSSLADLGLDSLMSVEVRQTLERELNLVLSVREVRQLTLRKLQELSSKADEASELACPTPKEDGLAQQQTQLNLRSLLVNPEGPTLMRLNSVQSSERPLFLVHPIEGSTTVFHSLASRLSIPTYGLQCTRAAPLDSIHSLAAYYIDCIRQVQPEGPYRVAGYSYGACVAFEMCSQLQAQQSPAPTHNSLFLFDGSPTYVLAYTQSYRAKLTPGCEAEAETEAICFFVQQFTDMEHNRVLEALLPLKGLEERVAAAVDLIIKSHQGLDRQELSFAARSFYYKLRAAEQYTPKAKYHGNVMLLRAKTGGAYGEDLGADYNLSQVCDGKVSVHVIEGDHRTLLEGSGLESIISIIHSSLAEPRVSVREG
# CRFBP-R2 agonist = CRF-BP/CRF-R2 complex agonism. activation, % at 13.2 µM. 350,000 tested, 0.46% active. HEK293 CRF-R2/CRF-BP, calcium dye fluorescence (FLIPR); percent of saturating CRF peptide response;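 active = activation of at least 50%, plus an integration ratio under a set limit after plate pattern correction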;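 also: plate controls were neutral control wells without compound for no effect and CRF at EC100 for full effect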
# PfG6PD inh = PfG6PD (Plasmodium falciparum) enzyme inhibition | 350,000 tested, 0.78% active | inhibition, % at 20 µM | PfGluPho enzyme, NADPH resazurin-diaphorase fluorescence;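 active = inhibition reaching at least a set limit at 20 µM in the primary screen, cut at about 59% in these data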;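 also: 0% = DMSO wells with substrate and 100% = DMSO wells lacking glucose-6-phosphate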
# FAS-TE inh conf = confirmation of human fatty acid synthase thioesterase inhibitors | shares compounds with FAS TE block | recombinant FAS-TE, OMFH fluorogenic substrate, fluorescence | inhibition, % at 15 µM | 2,300 tested, 45% active;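 active = compounds inhibiting the enzyme by at least 50% at 15 µM in any one of the replicates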;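 also: 0% = enzyme with DMSO only and 100% = wells lacking enzyme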
# aDG glyco conf = alpha-DG glycosylation activation, confirmation; shares compounds with aDG glyco up; Pro5-aDG cells, IIH6 AlphaLISA; scaled to LARGE-overexpressing B10 cells as 100%; 600 tested, 17% active; activation, % at 10 µM (by protocol); AID 651671;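 active = activation of at least 7% in one or more replicates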;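 also: cells exposed to compound for two days before detection; 0% = DMSO-treated Pro5 cells and 100% = DMSO-treated B10-LARGE cells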
# Starred values were filed as active, the others as inactive; / = not tested or not shown. An excerpt weighted towards active compounds, which were near 3.2% of everything screened.
SMILES,aDG glyco up,H9c2 protect,CRFR2-BP antag,FAS TE block,CRFBP-R2 agonist,PfG6PD inh,FAS-TE inh conf,aDG glyco conf
CCC1(c2ccc(N)cc2)CCC(=O)NC1=O (configuration not stated),12*,14,-3,-2,-1,5,/,-1
Oc1ccc(CC2CC3CCN2CC3)cc1O (configuration not stated),0,11,9,-5,-2,-1,/,/
CCOC(=O)[C@]12Cc3cc(C)ccc3[C@H]1N(C1CCCCC1)C(=O)c1ccccc12,0,/,/,82*,/,/,33*,/
CCn1cc(CN2CCCC(C(=O)c3sccc3C)C2)cn1 (configuration not stated),0,0,-2,-3,0,17,/,/
O=C(CN1CCN(C(=O)COc2cccc(F)c2)CC1)Nc1ccc(Cl)c(C(F)(F)F)c1,1,-12,-5,13,2,16,/,/
COCCCn1c(N)c(C(=O)OCCOC)c2nc3ccccc3nc21,0,4,13,-4,-2,14,/,/
COC(=O)C1=C(c2ccc(C(C)=O)cc2)C[C@@H]2CC[C@H]1N2C(=O)NC1CCCCC1,7.3*,-3,-5,-11,-3,-11,/,-1
CC1=Nc2ccccc2/C1=C/c1c(O)[nH]c(=O)[nH]c1=O,0,0,6,-4,-2,5,/,/
Oc1c(Br)c(Br)c(Br)c(Br)c1Br,0,-8,58*,60*,-2,-10,72*,/
CCOC(=O)[C@]12Cc3c(cc(OC)c(OC)c3OC)[C@H]1N(C1CCCCC1)C(=O)c1ccccc12,0,/,/,81*,/,/,62*,/
CC1CCC2[C@@H](C)C(=O)OC3O[C@]4(C)CCC1C32OO4 (some centres not stated),2.6*,-2,4,-2,-1,0,/,0
CCCNC(=O)Cn1cnc2sc(C(=O)N3CCC4(CC3)OCCO4)c(C)c2c1=O,14*,1,-1,-4,0,-7,/,0
COc1ccc(-c2nn(CCC#N)cc2C(=O)Nc2ccc(C(C)=O)cc2)cc1[N+](=O)[O-],0,2,-2,85*,-1,5,91*,/
C=CCn1cc(C=C2C(=O)NC(=O)NC2=O)c2ccccc21,0,4,-21,-5,14,-9,/,/
N#Cc1ccc2nc(-c3ccc(CN4CCC(n5c(=O)[nH]c6ccccc65)CC4)cc3)c(-c3ccccc3)nc2c1,-1,/,/,93*,/,/,7,/
